Reference: PubChem BioAssay (Tox21)
Inconclusive results are not listed. Entries that show only a call come without a potency. Activity calls are given as the source filed them. Calls come from the whole dose curve; as a rule, active = well fitted cell-killing curve with a large enough effect in the repeat runs; inconclusive = weak or mixed curves, or effect the other way; inactive = flat fitted curve, though single readings scatter.

How the values were obtained:
[1] = cAMP Responsive Elements (CRE) small molecule antagonists, cell-based qHTS assay: qHTS cell viability counter screen (AID 2060913); settings: CRE-bla HEK293T viability, CellTiter-Glo luminescence, 5 h; series mostly up to 92.4 µM; note: nearly all actives have a fitted effect of over 40% in size
In short: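 CRE-bla HEK293T cells were seeded in assay medium with 10% dialyzed FBS, incubated 18 hrs at 37 C, then exposed to compounds plus 0.25 uM final NKH477 for 3 hrs. Viability was read by CellTiter-Glo luminescence after 30 min, in the same wells.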

[2] = cAMP Responsive Elements (CRE) small molecule agonists, cell-based qHTS assay: qHTS cell viability counter screen (AID 2060914); settings: CRE-bla HEK293T viability, CellTiter-Glo luminescence, 5 h; series mostly up to 92.4 µM;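 note: viability read after 3 h of compound exposure; nearly all actives have a fitted effect of over 50% in size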
In short: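 Cells are seeded and incubated 18 h, treated with compounds in DMSO for 3 h, read for the bla reporter, then given CellTiter-Glo; luminescence is measured after 30 min at room temperature.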

CCCCCCCCCCCCOC(=O)c1ccc(O)cc1
Potency [1]: inactive
Potency [2]: inactive

CC1(C)S[C@@H]2[C@H](N=CN3CCCCCC3)C(=O)N2[C@H]1C(=O)O
Potency [1]: inactive
Potency [2]: inactive

O=C(O)c1cccc(C(F)(F)F)c1
Potency [1]: inactive
Potency [2]: inactive

Clc1ccc(Sc2cc(Cl)c(Cl)cc2Cl)cc1
Potency [1]: inactive
Potency [2]: inactive

N#Cc1ccc(C(=O)O)cc1
Potency [1]: inactive
Potency [2]: inactive

O=C(O)CS
Potency [1]: inactive
Potency [2]: inactive

COc1cnc(NS(=O)(=O)c2ccc(N)cc2)nc1
Potency [1]: inactive
Potency [2]: inactive

Nc1cccc(N)c1
Potency [1]: inactive
Potency [2]: inactive

O=[N+]([O-])c1ccccc1Nc1ccccc1
Potency [1]: inactive
Potency [2]: inactive

CCN(CC)C(=O)c1ccc(O)c(OC)c1
Potency [1]: inactive
Potency [2]: inactive

CCC(C)C=O (stereo not given)
Potency [1]: inactive
Potency [2]: inactive

c1ccc2sc(SSN3CCOCC3)nc2c1
Potency [1]: inactive
Potency [2]: inactive

CC(C)=CCC[C@@](C)(O)[C@H]1CC=C(C)CC1
Potency [1]: inactive
Potency [2]: inactive

COc1cc2c(c(OC)c1OC)-c1ccc(OC)c(=O)cc1[C@@H](NC(C)=O)CC2
Potency [1]: inactive
Potency [2]: inactive

CC(C)Nc1ccc(NC(C)C)c2c1C(=O)c1ccccc1C2=O
Potency [1]: inactive
Potency [2]: inactive

CC/C=C\CCCCO
Potency [1]: inactive
Potency [2]: inactive

CNS(=O)(=O)CCc1ccc2[nH]cc(C3CCN(C)CC3)c2c1
Potency [1]: inactive
Potency [2]: inactive

CC(COC(C)(C)C)OCCCO (stereo not given)
Potency [1]: inactive
Potency [2]: inactive

CC(C)C1=CC2=CC[C@@H]3[C@](C)(CCC[C@@]3(C)C(=O)O)[C@H]2CC1
Potency [1]: inactive
Potency [2]: inactive

CCCCC/C=C\C/C=C\CCCCCCCC(=O)OC
Potency [1]: inactive
Potency [2]: inactive
